Reference: PubChem BioAssay AID1159580 (chemical genetic matrix, 2015)
Among all 5,500 compounds or so, about 2,000 (36%) were called active. Inconclusive results (about 18%) are left out. Rule as the data show it: active = normalized growth mostly below about 0.91 (no sharp cut-off); inconclusive = no clear call, values can overlap the other calls; inactive = mostly above about 0.92. This is one part of the list.

Experiment: chemical genetic growth profiling, strain panel (AID 1159580);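 also: tested at 20 µM; growth read once vehicle control cultures reached saturation at 30 °C; 1 = growth at the plate median or of vehicle wells; lower values mean less growth of the strain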
Details: S. cerevisiae deletion strains, growth OD

Measured: normalized growth

N[C@@H](C(=O)O)c1ccccc1
inactive: locus YAL013W, strain DEP1, hits give low values 1 | locus YBR229C, strain ROT2, hits give low values 1 | locus YDL101C, strain DUN1, hits give low values 1.01 | locus YDR150W, strain NUM1, hits give low values 0.997 | locus YEL061C, strain CIN8, hits give low values 1 | locus YGR078C, strain PAC10, hits give low values 0.998 | locus YHR030C, strain SLT2, hits give low values 0.927 | locus YHR087W, strain rtc3, hits give low values 0.998 | locus YJR043C, strain POL32, hits give low values 1.01 | locus YJR075W, strain HOC1, hits give low values 0.992 | locus YLR039C, strain RIC1, hits give low values 0.981 | locus YLR058C, strain SHM2 (second series), hits give low values 0.992 | locus YLR085C, strain ARP6, hits give low values 1.04 | locus YLR262C, strain YPT6, hits give low values 0.954 | locus YML094W, strain GIM5, hits give low values 1.03 | locus YMR219W, strain ESC1, hits give low values 1 | locus YMR263W, strain SAP30, hits give low values 0.987 | locus YNL128W, strain TEP1, hits give low values 0.985 | locus YNL153C, strain GIM3, hits give low values 0.999 | locus YNL298W, strain CLA4 (second series), hits give low values 1.02 | locus YNL322C, strain KRE1, hits give low values 1.01 | locus YNR030W, strain Alg12, hits give low values 1.03 | locus YPL055C, strain LGE1, hits give low values 0.996 | locus YPL241C, strain CIN2, hits give low values 1.02 | locus YPR135W, strain CTF4, hits give low values 0.974
